Test results published in PubChem BioAssay (Tox21).
Unmarked numbers belong to inactive results. Active and inactive are the calls of the source. Calls follow the shape of the dose curve; as a rule, active = well fitted curve in the direction sought with a large enough effect in the repeat runs; inconclusive = weak or mixed curves; inactive = flat fitted curve, though single readings scatter.

test: qHTS assay to test for compound auto fluorescence at 460 nm (blue) in HEK293 cells (AID 720678); settings: blue autofluorescence 405/460 nm; series mostly up to 91.3 µM; fluorescence, % of triamterene: at the top concentration
Excerpt: National Center for Advancing Translational Sciences [NCATS]
NIH Chemical Genomics Center [NCGC]
U.S. Environmental Protection Agency [EPA]
National Institutes of Environmental Health Sciences [NIEHS]
National Toxicology Program [NTP]
U.S. Food and Drug Administration [FDA]
Compound auto fluorescence often interferes with screening of the compound library against various biological targets and signaling pathways. Some of these compounds may have fluorophoric properties. Such properties may interfere with the assay outputs resulting in false positives and/or negatives. To decrease such complications and ensure the compound activities are relevant in terms of biological response, the Tox21 10K compound library was screened for auto fluorescence.
From the fluorophores used as reporter signals in our screening assays, the auto fluorescence equivalencies of compounds against three fluorophores have been evaluated: Triamterene, Fluorescein and Rose Bengal sodium for blue, green and red fluorescence, respectively. The fluorescence intensities were measured using Excitation/Emission wavelengths at 405/460nm, 485/535nm and 540/590nm for blue, green and red labels, respectively. This assay includes the blue fluorescence data.
Tox21 Assay Protocol Summary:
2,000 HEK293 cells in 5 uL of culture medium containing 10% dialyzed FBS per well were dispensed into black wall/clear bottom 1536-well plates using a Multidrop Combi Dispenser (Thermo Scientific). The assay plates were incubated for 4-5 hr at 37C to allow cell attachment to the well bottom, followed by the transfer of 23 nL compound or DMSO vehicle by a pintool work station (Kalypsys, San Diego, CA). After the assay plates were incubated overnight at 37C and 5% CO2, fluorescence intensities in the assay plates were measured by an Envision (PerkinElmer, Shelton, CT) plate reader using three labels for measuring blue, green and red fluorescence at […] 460, 535 and 590nm respectively.
% is scaled to controls: 0 for no effect and ±100 for the full control effect.

Structure (SMILES)	fluorescence, % of triamterene	Potency
O=C1C=CCCC1	-0.0949%	–
CC(=O)c1cccnc1	0.0265%	–
CCOc1ccc2c(c1)C(C)CC(C)(C)N2 (stereo not given)	2.08%	–
CCc1c(C)[nH]c2c1C(=O)C(CN1CCOCC1)CC2 (stereo not given)	0.0227% [at 18.6 µM]	–
O=Cc1ccc([N+](=O)[O-])cc1	0.0052%	–
Cc1cccc(C)c1NC(=O)CN1CCCC1	-0.0198% [at 46 µM]	–
CCCCCCCCCCCCCCCCN	0.0184% [at 46 µM]	–
N#Cc1ccc(CC(=O)c2cccc(C(F)(F)F)c2)cc1	-0.0031%	–
CCCN(C1CCN(C(=O)C2CCNCC2)CC1)[C@@H]1CCc2ccc(OC)cc2C1	-0.154%	–
CC(Cc1ccccc1)(NC(=O)CN)c1ccccc1 (stereo not given)	0.0798% [at 46 µM]	–
CC(C(=O)O)c1ccc(/C=C2\CCCCC2=O)cc1 (stereo not given)	0.141% [at 46 µM]	–
CCCCOC(=O)CC#N	0.0389% [at 95.7 µM]	–
Clc1nc2ccccc2nc1Cl	0.0124% [at 95.7 µM]	–
Clc1ccccc1-c1nc(-c2ccncc2)no1	-0.182% [at 46 µM]	–
CCCC1CCOC(C)S1 (stereo not given)	-0.0563%	–
Nc1ccccc1Nc1ccccc1	0.641%	–
C=C(C)C(=O)OCCCCCCCCCCOC(=O)C(=C)C	0.0101%	–
COc1cc(C)c(Cc2cnc(N)nc2N)cc1OC	-0.0992% [at 46 µM]	–
O=C(N[C@@H](Cc1ccccc1)[C@@H](O)C(=O)N1C[C@@H](O)[C@@H](O)C1)c1cc2cc(Cl)ccc2[nH]1	-0.379%	–
CC(C)CC(C)(C)C	-0.132% [at 95.7 µM]	–

Structure (SMILES)	fluorescence, % of triamterene	Potency
O=C(Nc1ccc2c(c1)Cc1ccccc1-2)C(F)(F)F	-0.0684%	–
O=C(Nc1ccccc1)c1cc([N+](=O)[O-])ccc1Cl	-0.0856%	–
CCC1=C(C)CN(C(=O)NCCc2ccc(S(=O)(=O)NC(=O)NC3CCC(C)CC3)cc2)C1=O (stereo not given)	-0.0555% [at 46 µM]	–
C1CCN(CN2CCCCC2)CC1	-0.0575%	–
CC(O)CN (stereo not given)	0.501%	–
CCCc1ccc(OC)cc1	0.026%	–
CCOC(C)OCC	–	inactive
O=C(O)COCC(=O)O	-0.0359%	–
OCCOc1cccc(OCCO)c1	0.2%	–
NC(=O)c1ccccc1	-0.233% [at 95.7 µM]	–
Cc1ccc2c(Cl)cc(Cl)c(O)c2n1	2.16% [at 46 µM]	–
O=Cc1ccc(Cl)c([N+](=O)[O-])c1	-0.0226%	–
CC1(C)CC(O)CC(C)(C)N1[O]	0.106%	–
CCCCCCCCCCCCN1CCOCC1	0.079%	–
NCCOCCOCCN	0.0965%	–
COc1ccc(/C=C/S(=O)(=O)NC(=O)c2ccc(C)cc2Cl)cc1	-0.0928%	–
O=C(O)CCc1nc2ccccc2[nH]1	0.0487% [at 46 µM]	–
CNc1ccccc1	-0.246%	–
Cc1nc2sccn2c(=O)c1CCN1CCC(=C(c2ccc(F)cc2)c2ccc(F)cc2)CC1	-0.0316% [at 46 µM]	–
Cc1c(N=C=O)cccc1N=C=O	0.0721% [at 95.7 µM]	–
